Assay results taken from the supplement of paper PMC4466236.
Whole data set: some 33,000 sequences, median “E-score (dimensionless, -0.5 to 0.5)” near -0.058, cut for the highest 2% near 0.35. Shown is part of a subset that was picked to be rich in the highest values.

Test system: MvaT
Assay: PBM 8-mer E-score (mean of HK and ME arrays) (E-score (dimensionless, -0.5 to 0.5)); higher = stronger relative binding preference
Summary of the method: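 Full-length P. aeruginosa MvaT carrying an N-terminal glutathione S-transferase tag was tested by protein binding microarray following a previously described protocol. Two universal double-stranded 60-mer arrays, ME and HK, were used, each with a constant 25-mer primer region and a variable 35-mer region covering all 8-mers. The rank-based E-score is the mean of the two arrays, parsed with a custom script. Its range runs from -0.5 to 0.5 for each 8-mer.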

Sequence | PBM 8-mer E-score
GGTATTTA | 0.27
GAGCTGGC | -0.277
TCGAATCA | -0.0287
AACCACCG | -0.0371
AATTAACC | 0.262
AACTTACT | 0.335
CAGGACAC | -0.248
GAACATTA | 0.276
AGAAATAC | 0.157
AAGATTAT | 0.286
CGGCTGCC | -0.286
CTATGCAG | -0.146
AATTTTTG | 0.194
TATATGCA | 0.412
CATTTTTA | 0.242
TGAATAAA | 0.268
AATTATTC | 0.352
ATAATAAC | 0.422
ACCAGGAG | -0.239
AGATACGG | -0.112
AGTTGCAT | 0.182
CTATATAA | 0.421
GGAATTAC | 0.149
CATTAATA | 0.369
ACAGGGCT | -0.196
TTTTAAAA | 0.409
AAATAACC | 0.375

Sequence | PBM 8-mer E-score
CTAAAAAA | 0.0548
AAATATAC | 0.333
TATTTAGA | 0.308
ACATAATG | 0.302
CACATATC | 0.178
AAAATAAT | 0.422
AAGTGACT | 0.00519
GAAATGTA | 0.259
AACTTCAG | 0.158
CATCCTTA | 0.0793
ATTTTATG | 0.234
CCTATTTC | 0.0116
AACAACTA | 0.335
CGCAGTCC | -0.172
AGGCCTAC | -0.133
ACGTATTA | 0.356
GGATAAAA | 0.265
ATCAGTGA | -0.0827
AACATCCC | 2.53e-05
CACAACGA | 0.0491
CCATACGC | -0.202
AAAGTTAA | 0.353
CAATACTC | 0.106
AAAAAAAT | 0.227
ATGTGGGA | 0.0305
CGACCCAA | -0.0201
ATGGAGAC | -0.0433

Sequence | PBM 8-mer E-score
AGGAGCAG | -0.32
AATTAAGA | 0.277
GAATAGTA | 0.229
TCTATTAA | 0.285
AGATACCC | -0.0322
AACCCATT | 0.0496
CGTGGATA | 0.112
CATAATGC | 0.111
CATTGTAC | 0.151
AATCGAAC | 0.176
GAATATTC | 0.349
ATATTATA | 0.477
TATTTACA | 0.374
ATATAGTG | 0.329
GTGGCCAA | -0.191
CAATAATG | 0.322
GACGTACA | 0.034
GAGGGATA | -0.0756
GGTAATAC | 0.249
CCTCAAAC | -0.125
AAATTATG | 0.233
GATAATTA | 0.419
ATAATACA | 0.407
CTTTGACC | -0.131
AGAGCGCG | -0.146
AACATACA | 0.36
AAAAGTGC | 0.142

Sequence | PBM 8-mer E-score
CCATATAA | 0.343
GTAATTAC | 0.393
AACTTTTA | 0.34
GATGTTAA | 0.277
ATTAAAAC | 0.301
CTCGCAGC | -0.11
AATAAATA | 0.434
TATAAACA | 0.373
AGTAAATA | 0.361
CTTTTAAC | 0.314
ATGTGTTA | 0.258
AACCTCCA | -0.115
GCAGGCGC | -0.28
AGGAAGAG | -0.188
CTAATCAA | 0.102
TACTATAA | 0.387
CAGGCAGG | -0.314
GATAAAAA | 0.273
ACTATGTG | 0.172
ATACAATG | 0.204
ACAACAAC | 0.216
CGCTGTAC | -0.228
AAGAGGTC | -0.209
CGGTCCGA | -0.24
